M1 ag: human M1 muscarinic receptor agonists, primary screen, Fluo-8 calcium fluorescence, CHO-K1 cells, HTS; Muscarinic acetylcholine receptor M1 (Homo sapiens), P11229; CHO-K1 hM1, agonist mode; 0% DMSO, 100% acetylcholine EC100; activation, % at 3 µM; actives 0.33% (n = 360,000); AID 588814, 2011;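 active = activation above the run's mean compound activation plus 3 SD, cut at about 16% in these data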;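 note: peak over basal fluorescence ratio within a 140 s kinetic read after compound addition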
Target sequence (P11229 whole entry, looked up): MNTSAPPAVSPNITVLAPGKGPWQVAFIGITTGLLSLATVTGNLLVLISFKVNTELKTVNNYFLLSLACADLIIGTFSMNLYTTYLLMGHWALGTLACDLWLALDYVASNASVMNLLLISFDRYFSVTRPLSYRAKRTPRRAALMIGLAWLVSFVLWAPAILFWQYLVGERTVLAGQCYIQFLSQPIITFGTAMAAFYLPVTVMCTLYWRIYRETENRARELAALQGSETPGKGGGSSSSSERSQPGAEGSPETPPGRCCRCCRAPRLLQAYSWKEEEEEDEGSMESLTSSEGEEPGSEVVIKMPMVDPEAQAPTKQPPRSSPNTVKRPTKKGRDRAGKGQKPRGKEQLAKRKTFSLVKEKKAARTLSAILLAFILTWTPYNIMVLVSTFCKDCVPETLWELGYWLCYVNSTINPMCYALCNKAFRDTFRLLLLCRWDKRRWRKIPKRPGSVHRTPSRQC
CHRM1 PAM: human M1 muscarinic receptor positive allosteric modulators, primary screen, CHO-K1 cells, Fluo-8 calcium fluorescence, 1536-well; Muscarinic acetylcholine receptor M1 (Homo sapiens), P11229; CHO-K1 hM1, ACh EC20; 0% = ACh EC20, 100% = maximal ACh; activation, % at 3 µM; actives 0.088% (n = 360,000); AID 588819, 2011; in the data active = activation above about 19%, passing the limit was not always enough
M1 PAM parental: nonselective calcium activators in parental CHO-K1 cells, primary screen, counter-screen for M1 PAM project, cell-based, Fluo-8 calcium fluorescence, full deck, 1536-well | ATP EC20; 0% at ATP EC20, 100% at ATP max | activation, % at 3 µM | actives 0.02% (n = 360,000);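 active = activation above the run cutoff, the mean activation of all test compounds plus 3 SD, cut at about 40% in these data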;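 note: peak over basal fluorescence ratio in a 140 s read after ATP addition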
CHO-K1 Ca antag: M1 antagonist counterscreen hit in parental CHO-K1 cells; ATP-induced calcium, Fluo-8 fluorescence; inhibition, % at 3 µM; actives 0.6% (n = 360,000);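 active = inhibition above a per-plate cutoff, the plate's mean sample inhibition plus 3 SD, cut at about 24% in these data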;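 note: 0% = DMSO plus EC80 ATP and 100% = DMSO alone without ATP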
CHRM1 antagonist: human M1 muscarinic receptor antagonists, primary screen, CHO-K1 cells, Fluo-8 calcium fluorescence, 1536-well | Muscarinic acetylcholine receptor M1 (Homo sapiens), P11229 | CHO-K1 hM1, ACh EC80 antagonist | inhibition, % at 3 µM | actives 1.3% (n = 360,000);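 active = percent inhibition above its own plate's cutoff, namely the mean of that plate's compound wells plus 3 SD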;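 note: peak over basal fluorescence ratio during 140 s after agonist addition; 0% = ACh EC80 plus DMSO and 100% = DMSO alone without agonist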
CHO-K1 Ca ag: counter-screen for M1 agonists: effect in parental CHO-K1 cells; Fluo-8 calcium fluorescence; scaled to maximal ATP response, vehicle zero; activation, % at 3 µM; actives 0.48% (n = 360,000); in the data active = activation above about 15%;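 note: untransfected CHO-K1 host cells lacking M1 receptor as counterscreen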
Starred values were filed as active, the others as inactive. This is a sample that favours compounds with a hit; in the whole collection about 2.4% have one here.

`O=C(Nc1ccc([N+](=O)[O-])cc1)Nc1nc(-c2ccc(Cl)s2)cs1` gave M1 ag 6, CHRM1 PAM -10, M1 PAM parental -4, CHO-K1 Ca antag 34*, CHRM1 antagonist 8 and CHO-K1 Ca ag 10.
For Brc1ccc(-n2cnc(-c3ccccc3)c2)cc1 the results were M1 ag -2, CHRM1 PAM 12, M1 PAM parental -19, CHO-K1 Ca antag -1, CHRM1 antagonist -21 and CHO-K1 Ca ag 0.
For Cc1ccc(C(=O)NC(=S)NCc2ccco2)cc1 the results were M1 ag -9, CHRM1 PAM 10, M1 PAM parental 16, CHO-K1 Ca antag 0, CHRM1 antagonist -12 and CHO-K1 Ca ag 0.
`COc1ccc(CCNC(=O)C2CCC(=O)N(CCc3ccc(OC)cc3)C2)cc1` (stereo not drawn) gave M1 ag -2, CHRM1 PAM -6, M1 PAM parental -11, CHO-K1 Ca antag 5, CHRM1 antagonist 21 and CHO-K1 Ca ag 1.
`Cc1nc2nc(SCC(=O)N3CCOCC3)nn2c(C)c1Cc1c(F)cccc1Cl` gave M1 ag -3, CHRM1 PAM 2, M1 PAM parental -5, CHO-K1 Ca antag 4, CHRM1 antagonist 0 and CHO-K1 Ca ag 1.
`COc1ccc(/C=C(\NC(=O)c2ccccc2)C(=O)N2CCC(C)CC2)cc1` gave M1 ag 1, CHRM1 PAM 3, M1 PAM parental -20, CHO-K1 Ca antag -1, CHRM1 antagonist -3 and CHO-K1 Ca ag 2.
For COc1ccc2oc(C(=O)NCC3CCCO3)c(C)c2c1 (stereo not drawn) the results were M1 ag -2, CHRM1 PAM 4, M1 PAM parental -13, CHO-K1 Ca antag -4, CHRM1 antagonist -2 and CHO-K1 Ca ag 1.
For Cc1ccc(NC(=O)CN2CCN(C)CC2)cc1Br the results were M1 ag -8, CHRM1 PAM 0, M1 PAM parental -5, CHO-K1 Ca antag 14, CHRM1 antagonist 1 and CHO-K1 Ca ag 0.
For Cc1c(C(=O)NN)[nH]c2ccc([N+](=O)[O-])cc12 the results were M1 ag 1, CHRM1 PAM 4, M1 PAM parental -5, CHO-K1 Ca antag 8, CHRM1 antagonist 1 and CHO-K1 Ca ag 26*.
O=C(C[C@H]1C/C=C\CC[C@H](Cc2ccc(F)cc2)C(=O)O[C@@H](c2ccccc2)CNC1=O)N[C@@H](CO)Cc1ccccc1 was read as M1 ag 0, CHRM1 PAM -5, M1 PAM parental -1, CHO-K1 Ca antag -5, CHRM1 antagonist 17 and CHO-K1 Ca ag 4.
Screening CCOc1cccc(CN2CCC(Oc3ccc(C(=O)NCc4ccccn4)cc3)CC2)c1 returned M1 ag -5, CHRM1 PAM -23, M1 PAM parental -6, CHO-K1 Ca antag -7, CHRM1 antagonist 77* and CHO-K1 Ca ag 1.
CC1=C(C(=O)OCCC(C)C)C(c2ccc3c(c2)OCO3)NC(=O)N1 (stereo not drawn) was read as M1 ag -6, CHRM1 PAM -5, M1 PAM parental 1, CHO-K1 Ca antag 0, CHRM1 antagonist 9 and CHO-K1 Ca ag 1.
Screening CCCNC(=O)C1(C)CCN(C(=O)c2cc(C(C)(C)C)nn2C)C1 (stereo not drawn) returned M1 ag -1, CHRM1 PAM 4, M1 PAM parental 14, CHO-K1 Ca antag 0, CHRM1 antagonist -6 and CHO-K1 Ca ag 1.
Screening Cc1c(N=Cc2nc3ccccc3[nH]2)c(=O)n(-c2ccccc2)n1C returned M1 ag -4, CHRM1 PAM 1, M1 PAM parental -6, CHO-K1 Ca antag 31*, CHRM1 antagonist 0 and CHO-K1 Ca ag 0.
Screening O=C(CSc1nnc(CNC(=O)c2ccccc2F)o1)NC1CCCC1 returned M1 ag -3, CHRM1 PAM 7, M1 PAM parental 4, CHO-K1 Ca antag -13, CHRM1 antagonist -10 and CHO-K1 Ca ag 1.
For CN(CC(=O)Nc1ccc(Cl)c(C(F)(F)F)c1)C(=O)CNC(=O)C1CCCCC1 the results were M1 ag 1, CHRM1 PAM 5, M1 PAM parental -1, CHO-K1 Ca antag 7, CHRM1 antagonist -6 and CHO-K1 Ca ag 0.
COc1ccc(-c2nc(C#N)c(N3CCN(c4ccccc4)CC3)o2)cc1 was read as M1 ag -1, CHRM1 PAM -15, M1 PAM parental -10, CHO-K1 Ca antag 9, CHRM1 antagonist 29* and CHO-K1 Ca ag 0.
`O=[N+]([O-])c1ccc(N2CCN(Cc3ccc4c(c3)OCO4)CC2)nc1` gave M1 ag -4, CHRM1 PAM 1, M1 PAM parental 22, CHO-K1 Ca antag -13, CHRM1 antagonist -14 and CHO-K1 Ca ag 5.
Screening O=C(CC12CC3CC(CC(Br)(C3)C1)C2)NC1CCCC1 returned M1 ag -15, CHRM1 PAM -37, M1 PAM parental 18, CHO-K1 Ca antag -20, CHRM1 antagonist 55* and CHO-K1 Ca ag 1.
For CCOc1ccc(CN2CCCC(N3CCN(c4ccc(OC)cc4)CC3)C2)cc1 (stereo not drawn) the results were M1 ag -9, CHRM1 PAM -19, M1 PAM parental -23, CHO-K1 Ca antag 13, CHRM1 antagonist 35* and CHO-K1 Ca ag 0.
`Cc1ccc(Oc2ccccc2NC(=O)C2=COCCO2)cc1` gave M1 ag 4, CHRM1 PAM 14, M1 PAM parental -8, CHO-K1 Ca antag 3, CHRM1 antagonist -1 and CHO-K1 Ca ag -1.
C[C@@]12C(=O)Nc3cc(F)c(F)cc3C(=O)N1[C@H]1c3ccccc3OC[C@@H]1[C@@H]2c1ccccc1 was read as M1 ag -6, CHRM1 PAM -32, M1 PAM parental 8, CHO-K1 Ca antag -16, CHRM1 antagonist 79* and CHO-K1 Ca ag 1.
Cc1ccc(OCCOCCNC(C)C)c(Br)c1 was read as M1 ag -6, CHRM1 PAM -1, M1 PAM parental 20, CHO-K1 Ca antag -8, CHRM1 antagonist -28 and CHO-K1 Ca ag 0.
CCOC1=C2[C@@H](CN(S(=O)(=O)c3ccc(C)cc3)[C@H]2c2ccccc2Cl)[C@H]2C(=O)N(C(C)(C)C)C(=O)[C@H]2C1 was read as M1 ag 1, CHRM1 PAM 11, M1 PAM parental 4, CHO-K1 Ca antag 27*, CHRM1 antagonist 1 and CHO-K1 Ca ag 0.

High-throughput results as filed in PubChem BioAssay.
